FEN1 inhibitor: inhibitors of human flap endonuclease 1 | Recombinant FEN1 flap cleavage, fluorescence, 15 min | AID 588795 | P39748 | 0.35% of 390,000 active | Potency, µM (top dose mostly 114 µM), hits mostly inhibitors; also: nearly all actives have a fitted effect of over 65% in size
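With each library titrated from low to high concentration, compounds met 10 nM FEN1 for 15 min at room temperature before 50 nM substrate was added; readings at 0 and 15 min fed four-parameter Hill curve fits.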
POLI inh: blocks human DNA polymerase iota activity | AID 588590 | Pol iota fluorescent replication assay, 10 min | 1% of 390,000 active | Q9UNA4 | Potency, µM (highest dose often 115 µM), most hits filed as inhibitors
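Fluorescent replication assay read twice, at 0 min and 10 min after adding 50 nM (final) substrate. Enzyme (10 nM) and compounds were first incubated 15 min at room temperature; enzyme-free buffer wells were negative controls.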
POLH inh: inhibitors of human DNA polymerase eta | Q9Y253 | Potency, µM (series often up to 114 µM), hits mostly inhibitors | recombinant Pol eta, fluorescent DNA replication assay | 1.2% of 390,000 active
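Pol eta (10 nM) was preincubated with compounds for 15 min at room temperature, after which fluorescent replication substrate (50 nM final) was added to start the reaction. Fluorescence was read kinetically at 0 and 10 min.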
WRN helicase inh: inhibitors of human WRN helicase. WRN helicase unwinding, fluorescent forked duplex, kinetic. 0.46% of 360,000 active. Potency, µM (series often up to 114 µM), actives largely listed as inhibitors; also: nearly all actives have a fitted effect of over 55% in size
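Enzyme (20 nM final) and test compound sit together 15 min at room temperature before substrate addition. Substrate is a single-forked duplex oligonucleotide (100 nM) labelled with fluorophore and quencher, with 2 mM ATP; helicase unwinding raises red fluorescence, read kinetically.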
Pol beta inh: blocks human DNA polymerase beta activity; 1.3% of 340,000 active; Pol beta primer extension/strand displacement, fluorescence kinetic; Potency, µM (highest dose often 114 µM), most hits filed as inhibitors
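Kinetic readout of DNA synthesis with strand displacement by Pol beta. Compound and 10 nM enzyme sit 15 min at room temperature; 50 nM substrate starts the reaction, read immediately and at 10 min.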
POLK inh: DNA polymerase kappa (human) inhibition. purified Pol kappa, fluorescent DNA synthesis assay, 10 min. 0.53% of 400,000 active. Potency, µM (top dose mostly 107 µM), hits mostly inhibitors. Q9UBT6
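Enzyme at 10 nM met test compounds for 15 min at room temperature. Substrate addition (50 nM final) began the reaction, which was monitored by fluorescence at 0 and 10 min.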
Of the large screens only hits and unclear results are named; the others gave an inactive call. Hits are enriched below; roughly 2.4% of the tested compounds scored in any of these assays. Calls follow the shape of the dose curve; as a rule, active = well fitted curve in the direction sought with a large enough effect; inconclusive = small, poorly fitted or top-dose-only effect, or another doubt; inactive = no such curve, though single readings can be large; an effect the other way counts as inactive or inconclusive.

CS(=O)(=O)c1ccc(Cl)c(NC(=O)C2CC(=O)N(Cc3ccco3)C2)c1 (configuration not stated)	POLI inh 79.4µM, POLK inh inconclusive (no result: Pol beta inh)
CC(C)OC(=O)c1ccc(NCc2cc(O)ccc2O)cc1	none (no result: Pol beta inh)
O=[N+]([O-])c1ccc(/C=C2\C=C(C(O)c3ccc([N+](=O)[O-])cc3)c3ccccc32)cc1 (configuration not stated)	none (no result: POLH inh, WRN helicase inh, Pol beta inh)
CC(=O)Oc1ccc(C(=O)Nc2cccc(C(=O)NC(C)(C)C)c2)cc1	none
COc1ccc(CNC(=O)C2Cc3ccccc3CN2C(=O)c2ccco2)cc1 (configuration not stated)	Pol beta inh inconclusive
Cc1ccccc1Cc1c(C)nc2c(C(=O)NCc3ccco3)cnn2c1C	POLI inh inconclusive, POLH inh inconclusive, Pol beta inh 44.7µM
Cc1ccc(-c2nnn3c2nc(NCCc2ccc(Cl)cc2)c2ccccc23)cc1	none (no result: WRN helicase inh)
COc1ccc(S(=O)(=O)N2CCN(c3ccccc3F)CC2)cc1-c1noc(C)n1	FEN1 inhibitor inconclusive, Pol beta inh 8.9µM (no result: WRN helicase inh)
CCNCc1ccccc1OCc1ccccc1	none
CCCCn1cc[n+](C)c1	none (no result: FEN1 inhibitor, POLI inh, POLH inh, WRN helicase inh, Pol beta inh)
CC[N+](C)(C)c1ccc(/C=C/c2ccc3ccccc3n2)cc1	FEN1 inhibitor 45µM (no result: POLH inh, WRN helicase inh, Pol beta inh)
CC1O[C@@H](O[C@H]2C(Oc3cc(O)c4c(=O)cc(-c5ccc(O)cc5)oc4c3)OC(CO)C(O)C2O)C(O)C(O)C1O (some centres not stated)	none (no result: FEN1 inhibitor, POLI inh, POLH inh, WRN helicase inh, Pol beta inh)
Clc1ccc(-c2csc3ncnc(Sc4nnnn4-c4ccccc4)c23)cc1	none (no result: POLH inh, WRN helicase inh, Pol beta inh)
COc1cc(Cl)cc(C(c2c(C(=O)O)[nH]c3ccccc23)c2c(C(=O)O)[nH]c3ccccc23)c1O	POLI inh inconclusive, POLH inh inconclusive, Pol beta inh 89.1µM, POLK inh inconclusive
CCCNC(=O)c1ccc2nc(-c3ccccc3)c(-c3ccccc3)nc2c1	none
CCOC(=O)C1(CC2CC2)CCN(Cc2ccc(OC)cc2F)CC1	Pol beta inh 89.1µM
Cc1cccc(C(=O)Nc2cccc(C(=O)N/N=C/c3ccc4c(c3)OCO4)c2)c1	none
COc1ccc(-c2cc(-c3ccccc3)nc(SC(C)C(=O)O)c2C#N)cc1 (configuration not stated)	POLI inh 39.8µM
Cc1coc2c(C)c3oc(=O)c(CCC(=O)N(C)CC(=O)O)c(C)c3cc12	POLH inh 20µM, Pol beta inh 79.4µM
Cc1cccc(/C=N/n2c(-c3cc(-c4ccccc4)n[nH]3)n[nH]c2=S)c1	Pol beta inh 56µM
Cc1nc(SCC#N)c2c3c(sc2n1)CCC3	none
Cc1ccc(CN2CC(C(=O)Nc3nnc(SCc4c(Cl)cccc4Cl)s3)CC2=O)cc1 (configuration not stated)	POLI inh inconclusive, POLH inh inconclusive, WRN helicase inh inconclusive, Pol beta inh 13µM
Oc1ccc(-c2csc(Nc3ccccn3)n2)cc1O	POLI inh inconclusive, POLH inh 17.8µM, Pol beta inh 7.94µM, POLK inh inconclusive
CCn1c(SCC(=O)Nc2cccc(NC(C)=O)c2)nnc1-c1ccco1	none
O=C(NCCCN1CCCCCC1)c1cc2c(=O)oc3ccccc3c2s1	FEN1 inhibitor 71µM, POLI inh 50µM
COc1ccc(/C=C2\SC(=O)N(CCC(=O)Nc3ccc(S(=O)(=O)Nc4nccs4)cc3)C2=O)cc1	Pol beta inh 50µM
COc1cc(CCc2ccccc2)c(C(=O)O)c(O)c1CC=C(C)C	FEN1 inhibitor inconclusive (no result: Pol beta inh)
Cc1cc(C)nc(NC(=O)/C=C/c2ccccc2Cl)n1	none
CCN(CCC#N)c1ccc(/C=C/c2ccnc3ccccc23)cc1	FEN1 inhibitor inconclusive (no result: POLH inh, WRN helicase inh, Pol beta inh)
CC1=Nc2ccccc2/C1=C/c1ccc(N(C)C)cc1	none (no result: POLH inh, WRN helicase inh, Pol beta inh)
COc1cc2nc(Cl)nc(NC(C)C)c2cc1OC	none (no result: POLH inh, WRN helicase inh, Pol beta inh)
C=CC[n+]1cccc2cccc(O)c21	POLI inh 13µM (no result: POLH inh, WRN helicase inh, Pol beta inh)
COc1c2ccc(OCC/C(C)=C/C(=O)C=C(C)C)cc2nc2occc12	POLI inh inconclusive, POLH inh 45µM (no result: Pol beta inh)
CCn1c(SCC(=O)NCc2ccco2)nnc1-c1cccc(N(C)C)c1	none (no result: POLH inh, WRN helicase inh, Pol beta inh)
COc1ccc2[nH]c(O)c(N=NC(=O)Cc3cccs3)c2c1	POLI inh inconclusive, POLH inh 31.6µM, Pol beta inh inconclusive
Cc1ccc(NC(=O)c2ccc3c(c2)NC(=O)c2ccccc2S3)c(Cl)c1	POLI inh 79µM, Pol beta inh inconclusive (no result: WRN helicase inh)
Cc1ccc2oc(-c3cc(NC(=O)c4ccco4)ccc3Cl)nc2c1	FEN1 inhibitor 79.4µM, POLI inh inconclusive, POLK inh inconclusive (no result: WRN helicase inh)
Cc1ccc(-c2nnn3c2nc(NCCc2ccc(S(N)(=O)=O)cc2)c2ccccc23)cc1	Pol beta inh 5.01µM
CC(OC(=O)c1ccc(-n2cnnn2)cc1)C(=O)Nc1ccccc1F (configuration not stated)	none (no result: Pol beta inh)
NC(=O)c1ccsc1NC(=O)COC(=O)c1cnccn1	POLI inh 79.4µM, POLH inh inconclusive, WRN helicase inh inconclusive, POLK inh inconclusive (no result: Pol beta inh)
CC(=O)NN1C(=O)/C(=C\c2ccc(Br)o2)SC1=S	POLI inh inconclusive, POLH inh 25µM, Pol beta inh 28µM, POLK inh inconclusive
CC(C)(C)c1ccc(O)c(N=Cc2cccc([N+](=O)[O-])c2)c1	none (no result: POLH inh, WRN helicase inh, Pol beta inh)
C#CCOCCOCCOCCNc1nc(N2CCN(C(=O)CCCCCCCCCCNC(=O)Cn3cc(C[C@@H](C)O)nn3)CC2)nc(N2CCN(C(=O)CCCCCCCCCCNC(=O)[C@H](CCCCN)n3cc(C[C@@H](C)CC)nn3)CC2)n1	FEN1 inhibitor 50.1µM, POLI inh inconclusive, POLH inh inconclusive, WRN helicase inh inconclusive (no result: Pol beta inh)
CCOC(=O)C1Nc2ccccc2C2C(O)C(O)CC12 (configuration not stated)	POLI inh 25.1µM (no result: Pol beta inh)
O=C(NNC(=O)C1C2CCCCC21)c1coc(=O)c(Br)c1 (configuration not stated)	POLI inh 45µM, POLH inh 50µM, Pol beta inh inconclusive, POLK inh inconclusive
Cc1cccc(-n2cnc3c(c2=O)c2nc4ccccc4nc2n3Cc2ccco2)c1	POLI inh inconclusive, POLH inh inconclusive, Pol beta inh 39.8µM
CCCCC(=O)NCCc1c(Cc2ccccc2)[nH]c2ccccc12	none (no result: FEN1 inhibitor, POLI inh, POLH inh, WRN helicase inh, Pol beta inh)
CN(C)c1ccc(/C=C/c2c(F)cnc3ccccc23)cc1	FEN1 inhibitor inconclusive (no result: POLH inh, WRN helicase inh, Pol beta inh)
Cc1ccc(S(=O)(=O)N2Cc3ccccc3CC2C(=O)Nc2ccc3c(c2)OCO3)cc1 (configuration not stated)	POLI inh inconclusive, POLH inh 10µM, Pol beta inh 22.4µM, POLK inh 50.1µM
O=C(N/N=C/c1ccc([N+](=O)[O-])o1)c1cc(-c2ccc(-c3ccccc3)cc2)nc2ccccc12	POLI inh inconclusive, Pol beta inh 20µM
Cc1cc(NS(=O)(=O)c2ccc(NC(=O)C(F)(F)F)cc2)nc(C)n1	Pol beta inh 56µM
